Assay outcomes as filed in PubChem.
An excerpt weighted towards active compounds, which were near 4.6% of everything screened.
TRHR ag – TRH receptor (human) agonism; 0.18% of 360,000 active; TRHR cells, calcium flux fluo-8, FDSS agonist mode; activation, % at 2 µM
Target sequence (P34981 whole entry, looked up): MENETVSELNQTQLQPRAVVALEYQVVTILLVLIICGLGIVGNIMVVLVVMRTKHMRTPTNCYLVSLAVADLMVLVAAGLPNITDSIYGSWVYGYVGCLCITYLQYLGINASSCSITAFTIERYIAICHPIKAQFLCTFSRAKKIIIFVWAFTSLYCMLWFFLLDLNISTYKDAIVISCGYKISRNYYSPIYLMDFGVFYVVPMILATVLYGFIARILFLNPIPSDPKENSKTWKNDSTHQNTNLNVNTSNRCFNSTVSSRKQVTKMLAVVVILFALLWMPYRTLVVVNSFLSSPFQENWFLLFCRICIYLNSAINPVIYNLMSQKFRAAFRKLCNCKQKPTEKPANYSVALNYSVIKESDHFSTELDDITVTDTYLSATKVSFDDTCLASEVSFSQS
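In this calcium-flux screen, cells bearing human TRHR are dye-loaded with fluo-8, baselined for 10 cycles, then exposed to library compounds; positive kinetic calcium responses during the agonist phase mark hits, with TRH as control.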
D1 agonist – activates the human D1 dopamine receptor. P21728. HEK293 T-REx D1 cells, calcium flux, agonist mode. activation, % at 2 µM. 1% of 360,000 active. AID 504660
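Agonism was scored from calcium flux recorded over 180 s (1 read/s) after pintool compound addition, following a 10-cycle baseline. Cells were inducible force-coupled HEK293 TREx D1, plated overnight at 30 C and loaded with no-wash calcium dye.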
D1 PAM – enhances dopamine response at the human D1 receptor; potentiation, % at 10 µM; HEK293 TREx D1 cells, calcium flux, dopamine EC20 potentiation; AID 504651; 0.036% of 360,000 active; P21728; in the data active = potentiation above about 30%
TRHR PAM – allosteric enhancers of human TRH receptor; 0.66% of 360,000 active; enhancement, % at 2 µM; P34981; AID 493056; TRHR cells, fluo-8 calcium fluorescence, EC20 TRH enhancement; in the data active = enhancement above about 30%
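Enhancer read-out: after compound pinning and an initial kinetic agonist-mode read, an EC20 of TRH (10 nM final) was injected and fluo-8 calcium signal (Ex 480/Em 530) followed at 1 s/cycle for 100 cycles in TRHR-expressing cells.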
D1 antag – human D1 dopamine receptor antagonism; HEK293 TREx D1 cells, calcium flux, dopamine EC80; stronger effect = lower value; activity change, negative = inhibition, % at 10 µM; 3.2% of 360,000 active; in the data active = activity change below about -30%
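Allosteric or orthosteric antagonism assessed as attenuation of the calcium response to EC80 dopamine, added 180 s after compound, in induced HEK293 Trex D1 cells loaded with no-wash calcium dye.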
A number is an active result; i = inactive; nt = no result given. Cut-off read from the data, not from the text of the source, unless noted: active = activation above about 30%; inactive = the rest.

SMILES | TRHR ag | D1 agonist | D1 PAM | TRHR PAM | D1 antag
O=C(CSc1ccc2ccccc2c1)Nc1ccncc1 | i | i | i | i | nt
Cn1cnc(S(=O)(=O)N2CCN(c3cccc(C(F)(F)F)c3)CC2)c1 | i | i | i | i | -32
O=C(O)/C=C\C(=O)Nc1ccc(N2CCN(c3ccc(F)cc3)CC2)cc1 | i | i | i | i | i
O=C(Nc1ccc(Cl)cc1)c1nc[nH]c1C(=O)N1CCc2ccccc2C1 | i | i | i | i | nt
O=C(Nc1ccc(S(=O)(=O)N2CCN(Cc3ccccc3)CC2)cc1)c1cnccn1 | i | i | i | i | -36
CN(C)c1ccc(CNc2nc(-c3ccccc3)nn2S(C)(=O)=O)cc1 | i | i | i | i | i
O=C(Nc1ccc(S(=O)(=O)NCc2ccco2)cc1)c1ccc(F)cc1 | i | i | i | i | -35
CC(=O)c1cccc(NC(=O)N2CCCC2C(=O)NC2CCCC2)c1 (stereo unspecified) | i | i | i | i | i
O=C1C(Cc2ccccc2)S/C(=N/N=C/c2ccco2)N1c1ccccc1 (stereo unspecified) | i | i | i | i | i
Cc1cc(-c2ccc(C)c(S(=O)(=O)Nc3cccc(CN4CCCC4)c3)c2)on1 | i | i | i | i | -61
Cc1ccc(NC(=S)N2CCC(N(C)CC3CCCO3)CC2)cc1C (stereo unspecified) | i | i | i | 31 | i
CN(CCOc1ccccc1)S(=O)(=O)c1ccc2oc3ccccc3c2c1 | i | 40 | i | i | -43
O=C(Cn1cnc2ccccc2c1=O)N1CCN(c2ccccc2)CC1 | i | i | i | i | -36
COc1cc(C)c(C(C)C)cc1S(=O)(=O)N1CCN(C)CC1 | i | i | i | i | -45.7
CCOC(=O)c1ccc(-n2c(CCC(=O)O)ccc2-c2ccc(Br)cc2)cc1 | i | i | i | i | -31.4
Cc1cc(Br)ccc1NC(=O)CN(C)C(=O)CCSc1ccc(F)cc1 | i | i | i | i | -35
Cc1ccc(CNC(=O)CCS(=O)(=O)c2cc3c4c(c2)CCN4C(=O)CC3)cc1 | i | i | i | i | i
Cc1sc(NC(=O)c2ccco2)c(C(Nc2ccccn2)c2ccccc2)c1C (stereo unspecified) | i | i | i | i | i
CCOC(=O)C1=C(C)N=c2s/c(=C\c3ccc(OCC(=O)O)cc3)c(=O)n2C1c1ccc(Cl)cc1 (stereo unspecified) | i | 38 | i | i | i
Cc1ccc(C(=O)NC(=S)Nc2ccccc2C(F)(F)F)cc1C | i | i | i | i | i
c1ccc(COc2ccc(OCCCNC3CCCC3)cc2)cc1 | i | 34.9 | i | i | i
COc1ccc(C(C(=O)NC2CCCCC2)N(C(=O)c2csnn2)C2CC2)cc1 (stereo unspecified) | i | i | nt | i | i
O=C1CCC(C(=O)N(CCO)Cc2ccccc2)CN1CCCN1CCOCC1 (stereo unspecified) | i | i | i | i | i
O=S(=O)(Nc1ccc(N2CCCCC2)cc1)c1ccc(F)c(F)c1 | i | 58 | i | i | i
O=c1c2cc(NC(=S)NC3CCCCC3)ccc2nc2n1CCCCC2 | i | i | i | i | i
SMILES | TRHR ag | D1 agonist | D1 PAM | TRHR PAM | D1 antag
COc1cc(=O)n(C)c2cc(N(C)C)ccc12 | i | i | i | i | i
Cc1cccc(CNC(=O)C2CCC(=O)N(C3CCCC3)C2)c1 (stereo unspecified) | i | i | i | i | -45.0
CCC1(c2ccc(F)cc2)NC(=O)N(CC(=O)c2cc(C)n(C3CC3)c2C)C1=O (stereo unspecified) | i | 41 | i | i | i
CCC(C)NC(=O)CCNS(=O)(=O)c1ccc(Br)cc1 (stereo unspecified) | i | i | i | i | -93.0
Cc1ccc(C(=O)NCCOc2cccc(C)c2)cc1 | i | i | i | i | i
COc1ccc2ccccc2c1-c1sc(Nc2ccccc2)n[n+]1-c1ccc(F)cc1 | i | 37 | i | i | -40
Cc1ccc(-c2cc(C(=O)Nc3c(C(=O)c4ccccc4)oc4ccccc34)no2)cc1F | i | i | i | i | i
O=C(c1ccco1)N(Cc1ccc([N+](=O)[O-])cc1)c1ccc(Br)cc1 | i | i | i | i | i
COc1ccc(CCNC(=O)c2ccc(OCC(=O)N3CCOCC3)c(OC)c2)cc1OC | i | i | i | i | -42
O=C(O)Cc1ccc(NC(=S)NCc2ccco2)cc1 | i | i | i | i | -40
Cc1nnc(Nc2ccc3c(c2)OCO3)c2ccccc12 | i | i | i | i | i
OCCCNc1nc(-c2ccc(Cl)cc2)nnc1-c1ccc(Br)cc1 | i | i | i | i | -40
COc1ccc(C(=O)C2CCCN(Cc3cccn3-c3ccc(Cl)cn3)C2)c(OC)c1 (stereo unspecified) | i | 33 | i | i | i
O=C(Nc1c(Cl)cccc1Cl)c1cc(-c2ccc3c(c2)OCO3)on1 | i | i | i | i | i
COc1cccc(-c2ccc(NC(=O)C3CCCN(Cc4cnn(C)c4)C3)cc2)c1 (stereo unspecified) | i | 32 | i | i | i
COCCCNC(=O)COc1ccc(Br)cc1Cl | i | i | i | i | -34.0
COC(=O)c1cc(S(=O)(=O)N2CCN(c3ccccc3F)CC2)c[nH]1 | i | i | i | i | i
COc1cc(C(=O)N2CCCCCCC2)ccc1OC1CCN(C(C)=O)CC1 | i | i | i | i | i
Cc1cc(C)cc(NC(=O)CCCn2c(=O)c3cccn3c3ccccc32)c1 | i | i | i | i | -71
Cc1ccc(O)c(-c2cc(C(F)(F)C(F)F)[nH]n2)c1 | i | 164 | i | i | i
CC(C)(C)c1ccc2c(c1)OC(C(=O)N/N=C\c1ccc[nH]1)CO2 (stereo unspecified) | i | i | i | i | i
COCCNC(=O)C1CC2Cn3c(nc4cc5ccccc5cc43)C2N1C (stereo unspecified) | i | i | i | i | i
COc1ccc(N2CCN(C(=O)CCc3c(C)nc4cc(-c5cccc(F)c5)nn4c3C)CC2)cc1 | i | i | i | 36.8 | i
Cc1ccc(-n2cccc2/C=C2/C(=N)N3C(=NC2=O)SN=C3S(C)(=O)=O)cc1Cl | i | i | i | i | i
Cc1cc(S(=O)(=O)NC2CCN(Cc3ccccc3)CC2)c(C)cc1Cl | i | i | i | i | i
CCOC(=O)c1ccc(NC(=O)CC2C(=O)N(c3cccc(C)c3)C(=O)N2CCOC)cc1 (stereo unspecified) | i | i | i | i | i
C=CCn1c(SCCC)nc2sc3c(c2c1=O)CCc1ccccc1-3 | i | i | i | i | i
COc1ccc2oc(-c3ccccc3)c(C(=O)N(C)C)c2c1 | i | i | i | i | -70
